# Results from PubChem BioAssay AID720519 (National Center for Advancing Translational Sciences (NCATS), 2013).
# Inconclusive results are not listed. A call without a number means that no potency is given here. Active and inactive are the calls of the source. The call rests on the fitted dose curve; in most records, active means well fitted activation curve with a large enough effect; inconclusive means small, poorly fitted or top-dose-only effect; inactive means flat fitted curve, though single readings scatter.
# Test: qHTS for Inhibitors of Cell Surface uPA Generation: Confirmatory Assay for Cherry-picked Compounds
# Details: cell surface uPA activity generation, qHTS confirmation; series mostly up to 115 µM
# In short: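 RAW 264.7 cells at 4000/well, incubated overnight, then treated with compounds. After 24 h at 37 C, viability was read by ATPlite luminescence. An increase in signal indicates blocked uPA-dependent LF entry.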
# Potency means the concentration at half of the fitted maximal effect.
row,Structure (SMILES),Potency
1,COc1ccc(-c2cc3nc(-c4ccccc4)cc(N4CCCC(O)C4)n3n2)cc1 (centres undefined),inactive
2,O=C1c2ccccc2[C@@H]2C[C@H](NC34CC5CC(CC(C5)C3)C4)[C@@H](O)CCN12,inactive
3,NC(=O)CC[C@H](NC(=O)c1ccc(F)cc1)C(=O)OCC(=O)Nc1c(F)c(F)c(F)c(F)c1F,inactive
4,COc1ccc(N(CN2C(=O)c3ccccc3C2=O)C(=O)C(C)C)cc1,inactive
5,COC(=O)CNC(=O)COC(=O)/C=C/c1ccccc1[N+](=O)[O-],inactive
6,COC(=O)c1ccc(CN2CCCC(CNC(=O)Cc3ccc(OC)cc3)C2)cc1 (centres undefined),inactive
7,Cc1ccc(-c2nc(CS(=O)(=O)CC(=O)NCc3cccc(F)c3)c(C)o2)cc1,inactive
8,O=S(=O)(c1ccc2nc(N3CCN(c4ccccc4)CC3)ccc2c1)N1CCCCC1,inactive
9,COc1ccc2nc(SC(C)C(=O)NC3(C#N)CCCCC3)[nH]c2c1 (centres undefined),inactive
10,Cc1c(C(=O)N2CCN(S(=O)(=O)c3cccs3)CC2)oc2ccc(F)cc12,inactive
11,Cn1c(=O)c(=O)n(C)c2cc(S(=O)(=O)CCC(=O)Nc3ccc(F)cc3)ccc21,inactive
12,Cc1cccc(N2C(=O)c3cccc(Oc4ccc(Cl)cc4)c3C2=O)c1,inactive
13,COc1ccc(NC(=O)c2cccnc2N2CCOCC2)cc1,inactive
14,Cc1cccc(NC(=O)C2CCCN(S(=O)(=O)c3ccc4[nH]c(=O)ccc4c3)C2)c1 (centres undefined),inactive
15,COc1cc(CCC(=O)OCC(=O)NCc2ccccc2)cc(OC)c1OC,inactive
16,Cc1ccc(S(=O)(=O)NCC(=O)N/N=C/c2ccc(Cl)cc2)cc1,inactive
17,CC(=O)Nc1nc2ccccc2[nH]1,inactive
18,C=CCOC(=O)C1=C[C@@H](c2coc3ccccc3c2=O)C[C@@H](OCc2ccc(CO)cc2)O1,inactive
19,COC(=O)[C@H](CC(C)C)N(Cc1ccccc1)S(=O)(=O)N(Cc1ccc(OC)cc1)[C@@H](CC(C)C)C(=O)OC,inactive
20,Cc1cc(OC(C)C(=O)NCc2ccccn2)c2c(C)cc(=O)oc2c1 (centres undefined),inactive

row,Structure (SMILES),Potency
1,N#CCCN(C(=O)COC(=O)c1ccc2c(c1)NC(=O)CS2)c1ccc2c(c1)OCCO2,inactive
2,COc1cccc(-n2c(SCC(=O)Nc3cc(C)on3)nc3c([nH]c4ccccc43)c2=O)c1,inactive
3,CCc1ccc(NCc2nc(-c3ccccc3)no2)cc1,inactive
4,CCOc1ccc(NS(=O)(=O)c2coc(C(N)=O)c2)cc1,inactive
5,O=C(CNC(=O)N1CC(=O)Nc2ccccc21)Nc1cc(Cl)ccc1Cl,inactive
6,CC(C)C(NC(=O)Cc1ccccc1)C(=O)N1CCN(c2cccc(Cl)c2)CC1 (centres undefined),inactive
7,CCCNC(=O)C1CCC(CNS(=O)(=O)c2ccc3c(c2)CC(C)N3C(C)=O)CC1 (centres undefined),inactive
8,O=C(CCN1CCN(c2ccccc2F)CC1)Nc1ccc(F)cc1,inactive
9,O=C(C1=C[C@H](c2ccccc2)C[C@H](OCCCCO)O1)N1CCN(Cc2ccc3c(c2)OCO3)CC1,inactive
10,O=C(c1ccccn1)C1CCCN(Cc2cn[nH]c2-c2cc3ccccc3o2)C1 (centres undefined),inactive
11,Cc1cc(SCc2ccc(Cl)cc2)nc(=O)[nH]1,inactive
12,CCc1nc(SCC(N)=O)c2c(=O)n(C)c(=O)n(C)c2n1,inactive
13,CCN(CC)S(=O)(=O)c1ccc(NC(=S)Nc2ccc(F)cc2)cc1,inactive
14,CCOc1ccc(OCC)c(NC(=O)c2ccc(CNc3c(N4CCCC4)c(=O)c3=O)cc2)c1,inactive
15,Cc1cccc(Nc2ccc(NCc3ccccc3)nn2)c1,inactive
16,CC1=CC(C)(C)N2C(=O)C3(NCCc4c3[nH]c3ccccc43)c3cc(C)cc1c32 (centres undefined),2.33 µM (active)
17,O=C(NCCCn1ccnc1)C(=O)NCC(c1cccnc1)N1CCN(c2ccc(F)cc2)CC1 (centres undefined),inactive
18,O=C(O)COc1ccccc1/C=N/NC(=O)CNC(=O)c1ccco1,inactive
19,COc1ccc(OC)c(NC(=O)C2CC2c2ccccc2)c1 (centres undefined),inactive
